Sampled rows, rich in hits. Any-hit rate of the full collection: about 2.9%.
EBNA-1 inh: blocks EBNA-1 binding to DNA; EBNA-1 DNA binding, fluorescence polarization; inhibition, % at 14.8 µM; 300,000 compounds, 0.34% hits; AID 1950; in the data active = inhibition above about 28%
ZTA counter: counter-screen for EBNA-1 inhibitors: inhibitors of Epstein-Barr virus ZTA; AID 2234; 320,000 compounds, 0.15% hits; inhibition, % at 11 µM; P03206; ZTA-DNA binding, fluorescence polarization; in the data active = inhibition above about 33%
Target sequence (P03206 whole entry, looked up): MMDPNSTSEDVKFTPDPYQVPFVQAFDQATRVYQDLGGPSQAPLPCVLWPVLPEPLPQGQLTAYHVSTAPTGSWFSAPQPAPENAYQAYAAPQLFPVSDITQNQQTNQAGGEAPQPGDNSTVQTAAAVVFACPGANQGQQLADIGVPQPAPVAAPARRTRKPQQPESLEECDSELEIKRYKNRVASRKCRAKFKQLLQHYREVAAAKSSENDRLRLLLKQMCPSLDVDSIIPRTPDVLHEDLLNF
pPAFAH FP inh: inhibitors of human plasma PAF acetylhydrolase (pPAFAH); recombinant pPAFAH, FP-rhodamine probe fluorescence polarization; Q13093; inhibition, % at 3.39 µM; 330,000 compounds, 1.5% hits;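 active = inhibition above the mean inhibition across the screen plus 3 SD, cut at about 25% in these data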;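 note: inhibitors block binding of the rhodamine activity-based probe so polarization drops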
PAFAH1B2 FP inh: PAFAH1B2 (human) inhibition; 340,000 compounds, 1.2% hits; P68402; recombinant PAFAH1B2, FP-rhodamine activity probe, fluorescence polarization; inhibition, % at 3.39 µM;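 active = inhibition above the mean of all tested compounds plus 3 SD, cut at about 24% in these data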
Target sequence (P68402 whole entry, looked up): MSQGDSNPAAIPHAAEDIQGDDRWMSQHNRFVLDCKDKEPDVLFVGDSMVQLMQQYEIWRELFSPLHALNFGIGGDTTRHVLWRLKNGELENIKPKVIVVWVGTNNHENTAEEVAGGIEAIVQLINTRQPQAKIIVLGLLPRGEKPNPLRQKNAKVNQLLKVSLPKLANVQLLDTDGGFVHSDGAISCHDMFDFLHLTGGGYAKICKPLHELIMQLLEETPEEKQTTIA
PAFAH1B3 FP inh: blocks human PAF acetylhydrolase 1B catalytic subunit 3 | Q15102 | inhibition, % at 3.39 µM | recombinant PAFAH1B3, FP-rhodamine probe, fluorescence polarization | 340,000 compounds, 0.28% hits | AID 492972;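 active = inhibition above the screen-wide average of all tested compounds plus 3 SD, cut at about 25% in these data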
PAFAH2 inh: inhibitors of human PAFAH2. Q99487. recombinant PAFAH2, FP-rhodamine activity probe, fluorescence polarization. inhibition, % at 3.39 µM. 340,000 compounds, 0.99% hits;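 active = inhibition above the mean over all tested compounds plus 3 SD, cut at about 30% in these data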;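 note: inhibitors block probe labeling of enzyme so polarization drops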
PAFAH2 FP conf: confirmation of human PAFAH2 inhibitors; shares compounds with PAFAH2 inh; recombinant PAFAH2, FP-rhodamine activity probe, fluorescence polarization; inhibition, % at 3.39 µM; 2,300 compounds, 65% hits;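 active = mean inhibition over three repeats above a set limit taken from the earlier primary screen, cut at about 30% in these data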;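 note: inhibitor blocks binding of rhodamine activity probe so polarization falls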
A number is an active result; - = inactive; . = not tested or not shown.

SMILES | EBNA-1 inh | ZTA counter | pPAFAH FP inh | PAFAH1B2 FP inh | PAFAH1B3 FP inh | PAFAH2 inh | PAFAH2 FP conf
Cc1cc(NC(=O)CSc2ccc(-c3ccc(F)cc3)nn2)no1 | - | - | - | - | - | - | .
COc1cccc(C(=O)O/N=C2\CCS(=O)(=O)c3sccc32)c1 | - | - | - | - | - | 70 | 37
Cc1ccc(C(=O)COC(=O)c2ccc(Cl)c(N)c2)s1 | . | - | - | - | - | 32 | -
COc1ccc(C(=O)OCC(=O)NC2CCCCCC2)c(OC)c1 | . | . | . | - | - | 82 | 78
CCOc1ccc(C(=O)/C=C/c2ccc(OC)c(OC)c2)cc1 | - | - | - | - | - | - | .
CN(C(=O)c1ccccc1C(=O)OCC(=O)Nc1ccccc1)c1ccccc1 | . | - | - | - | - | 78 | 77
CN(C)C(CNC(=O)c1ccc(S(=O)(=O)Nc2ccccc2F)cc1)c1ccco1 (centres undefined) | . | - | - | - | - | - | .
COc1cc(/C=C/C(=O)OCC(=O)N2CCC(C)CC2)ccc1OCC#N | . | - | - | - | - | 42 | -
CC1(C)CC(=O)C(CC(=O)Nc2cc(C(F)(F)F)ccc2Cl)C(=O)C1 | - | - | - | - | - | - | .
CC(C)CNC(=O)c1ccccc1C(=O)NC1(C(=O)NCC(C)C)CCCC1 | . | . | . | - | - | - | .
Cn1ncc([N+](=O)[O-])c1C(=O)Nc1ccc(-c2nc3ccccc3o2)cc1 | - | - | - | - | - | - | .
CC(=O)Nc1ccc(C(=O)OCC(=O)NCCC2=CCCCC2)cc1 | . | . | . | - | - | 66 | 61
COc1cccc(CNc2ccc(Br)cn2)c1O | - | - | - | - | - | 75 | -
Cc1ccc(-n2ncc3c2CCCC3NC(=O)CCCN2CCCC2=O)cc1C (centres undefined) | - | - | - | - | - | - | .
COCCN(C)C(=O)CC1C(=O)NCCN1CC(c1ccccc1)c1ccccc1 (centres undefined) | - | - | - | - | - | - | .
CCN(c1ccccc1)S(=O)(=O)c1ccc(Cl)c(NC(=O)COC(=O)c2ccc(Cl)c(N)c2)c1 | - | - | - | - | - | 40 | -
C=CCN1C(=O)/C(=C2/Sc3ccccc3N2CCCS(=O)(=O)O)SC1=S | - | - | 25 | - | - | 34 | -
O=[N+]([O-])c1ccc(Oc2ccc(S(=O)(=O)N3CCOCC3)cn2)cc1 | - | - | - | - | - | - | .
CC(C)NC(=O)COC(=O)c1ccc(O)cc1 | - | - | - | - | - | 48 | -
CC(C)C(OC(=O)c1nsc(Cl)c1Cl)C(=O)NCC1CCCO1 (centres undefined) | - | - | - | - | - | - | .
O=C(O)c1ccc2c(c1)C1C=CCC1C(c1cc3c(cc1Br)OCO3)N2 (centres undefined) | - | - | - | - | - | - | .
Cc1ccc(S(=O)(=O)N(C)C)cc1NC(=O)COC(=O)c1ccc(Cl)cc1 | - | - | - | - | - | 35 | -
O=C(CSc1n[nH]c(-c2ccncc2)n1)Nc1ccc(Cl)c(C(=O)O)c1 | - | - | - | - | - | - | .
COc1ccnc(N2CCN(c3cccc(C(F)(F)F)c3)CC2)c1C#N | - | - | - | - | - | - | .
O=C(CN1C(=O)COc2ccc(Cl)cc21)NC1CC1 | - | - | - | - | - | - | .
SMILES | EBNA-1 inh | ZTA counter | pPAFAH FP inh | PAFAH1B2 FP inh | PAFAH1B3 FP inh | PAFAH2 inh | PAFAH2 FP conf
Cc1ccc(C)c(S(=O)(=O)/N=C2\C=C(NS(=O)(=O)c3ccccc3)C(=O)c3ccccc32)c1 | - | - | - | - | - | - | .
C=CCS(=O)(=O)N1CCC(CCOc2ccccc2)(C(=O)OCC)CC1 | - | - | - | - | - | - | .
CCc1cc2c(SCC(=O)N(C)C3CCS(=O)(=O)C3)ncnc2s1 (centres undefined) | - | - | - | - | - | - | .
COc1ccc(-c2cc(C(=O)Nc3cc(C)on3)no2)cc1OC | - | - | - | - | - | 62 | -
O=C1CCC/C=C/C[C@H](CC(=O)N(CCO)Cc2ccccc2)C(=O)N[C@@H](Cc2ccccc2)CO1 | . | . | - | - | - | 45 | -
CN(C)S(=O)(=O)c1ccc(Cl)c(NC(=O)COC(=O)c2ccc(O)cc2)c1 | - | - | - | - | - | 59 | 55
CNc1nc(OCC(F)(F)F)nc(OCC(F)(F)F)n1 | - | - | - | - | - | - | .
COc1ccccc1C/C(N)=N/OC(=O)c1ccc2c(c1)OCO2 | - | - | - | - | - | 77 | 79
CC1(O)C(=O)C=C2C=C(C3CC3)OC=C2C1=O (centres undefined) | - | - | - | . | . | . | .
O=C(COC(=O)c1ccco1)Nc1ccc(Br)cc1 | - | - | - | - | - | 77 | 69
O=C1c2ccccc2-n2c1nc1ccccc1c2=O | - | - | - | - | - | 32 | -
O=C(COC(=O)c1ccco1)Nc1ccc([N+](=O)[O-])cc1Cl | . | - | - | - | - | 41 | -
O=C(OCC(=O)c1ccc(Br)s1)c1ccc(O)cc1 | . | . | - | - | - | 66 | 61
O=c1c2cc(N3CCOCC3)ccc2[nH]c(=S)n1Cc1ccco1 | - | - | - | - | - | - | .
O=C(N/N=C/c1ccc(O)c(O)c1)N/N=C/c1ccc(O)c(O)c1 | . | . | . | - | - | 31 | -
O=C(O)C(Cc1ccccc1)N1C(=O)/C(=C/C=C/c2ccco2)SC1=S (centres undefined) | . | . | . | - | - | 60 | 47
O=C(O)CCCN1C(=O)/C(=C\C(Cl)=C\c2ccccc2)SC1=S | . | . | . | - | - | 61 | -
CCN(CC)S(=O)(=O)c1ccc(C)c(NC(=O)COC(=O)C=C(C)C)c1 | - | - | - | - | - | 33 | 48
O=C1NC[C@H](CC2CCCCC2)N(CCc2cccc(F)c2)C1=O | - | - | - | - | - | - | .
CCN(c1cccc(C)c1)C1C(=O)c2ccccc2N1C(C)=O (centres undefined) | - | - | - | - | - | 38 | -
N#Cc1c(-c2ccccc2)nc(SCC(=O)Nc2ccccc2)[nH]c1=O | - | - | - | - | - | - | .
CN(C)c1ccc(C=c2c3cc(O)ccc3n3c2cc(-c2ccccc2)[n+]3C)cc1 | . | . | . | - | - | - | .
COc1cccc(NC(=O)CN(C)C(=O)CC2CC3CCC2C3)c1 (centres undefined) | - | - | - | - | - | - | .
COCCNC(=O)C(c1ccncc1)N(Cc1ccccc1)C(=O)Cn1nnc2ccccc21 (centres undefined) | - | - | - | - | - | - | .
COc1cc(/C=C/C(=O)OCC(=O)N2CCc3ccccc3C2)ccc1O | - | - | - | - | - | 35 | 36
CCC(C)NC(=O)COC(=O)c1csc2c1CCCC2 (centres undefined) | - | - | - | - | - | 57 | 47
CC(NC(=O)COC(=O)c1ccco1)c1ccccc1 (centres undefined) | - | - | - | - | - | 32 | -
COc1ccccc1C/C(N)=N/OC(=O)c1ccco1 | - | - | - | - | - | 58 | 62
Cc1ccc(OCCOC(=O)C2CCN(S(=O)(=O)c3ccc(C)c(C)c3)CC2)cc1 | - | - | - | - | - | - | .

Screening data deposited in PubChem by The Scripps Research Institute Molecular Screening Center.
